About 180 (7.5%) of roughly 2,400 compounds were called active. This is one part of a sample in which actives are shown more often than they occur. A number with no mark means an inactive call.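 Rule for the calls: active = readout below zero, meaning a drop past 3 SD under the dofetilide-free negative control mean; inactive = the rest.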
Target: Potassium voltage-gated channel subfamily KQT member 2 (Rattus norvegicus) (UniProt O88943)
Test: KCNQ2 blockade in CHO cells – cell-based, FluxOR thallium flux, counter-screen for hERG block protector project, confirmation (AID 1946)
Conditions: FluxOR thallium flux fluorescence, at 10 µM, active compounds read low, zero marks the 3-SD hit cutoff

Chain of Potassium voltage-gated channel subfamily KQT member 2 (Rattus norvegicus) (O88943 whole entry, looked up): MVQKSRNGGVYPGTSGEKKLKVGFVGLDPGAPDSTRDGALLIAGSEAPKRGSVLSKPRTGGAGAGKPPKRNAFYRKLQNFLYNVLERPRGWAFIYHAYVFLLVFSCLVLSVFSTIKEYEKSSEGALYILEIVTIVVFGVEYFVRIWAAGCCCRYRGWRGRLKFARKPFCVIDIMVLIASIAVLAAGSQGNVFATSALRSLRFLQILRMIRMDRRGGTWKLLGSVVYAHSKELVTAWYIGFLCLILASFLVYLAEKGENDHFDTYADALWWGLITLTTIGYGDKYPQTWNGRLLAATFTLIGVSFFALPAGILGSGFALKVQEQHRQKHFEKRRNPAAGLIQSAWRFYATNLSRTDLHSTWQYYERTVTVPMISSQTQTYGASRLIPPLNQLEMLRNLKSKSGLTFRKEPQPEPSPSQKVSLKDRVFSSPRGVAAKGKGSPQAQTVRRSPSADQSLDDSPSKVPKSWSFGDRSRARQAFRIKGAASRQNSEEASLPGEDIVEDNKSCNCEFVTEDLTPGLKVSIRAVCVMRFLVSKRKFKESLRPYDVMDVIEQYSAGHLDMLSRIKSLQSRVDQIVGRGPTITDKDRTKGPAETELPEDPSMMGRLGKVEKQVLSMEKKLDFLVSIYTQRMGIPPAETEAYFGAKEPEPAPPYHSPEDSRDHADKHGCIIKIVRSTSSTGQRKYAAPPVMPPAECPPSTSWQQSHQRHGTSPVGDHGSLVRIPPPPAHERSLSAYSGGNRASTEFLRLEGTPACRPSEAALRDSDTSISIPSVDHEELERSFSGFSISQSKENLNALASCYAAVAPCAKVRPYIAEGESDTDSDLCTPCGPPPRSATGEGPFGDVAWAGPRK

Row | SMILES | activity change vs negative control
1 | Cc1ccc(-n2c(C)cc(C(=O)CN3CCOCC3)c2C)cc1 | 10.9%
2 | CCOC(=O)Cc1csc(NC(=S)NC(=O)C(C)(C)C)n1 | 28.2%
3 | COc1ccc(NS(=O)(=O)c2ccc3ccccc3c2)c2ncccc12 | 2%
4 | Cc1ccc(C(C(=O)NC(C)(C)C)N(Cc2cccnc2)C(=O)C(=O)NC2CCCCC2)o1 (stereo unspecified) | 14.9%
5 | CCn1nnnc1SCC(=O)N1c2ccccc2Sc2ccccc21 | 5.3%
6 | COc1ccc(C(=O)NC2CC3CCCC(C2)N3Cc2ccccc2)cc1 (stereo unspecified) | 3.9%
7 | CC1CCN(c2ccc3c(c2)S(=O)(=O)c2ccccc2C3=O)CC1 | -10.9% (active)
8 | CCOC(=O)c1sc2ncnc(NCc3ccco3)c2c1C | 66.3%
9 | O=C(NC(=S)Nc1nc2ccc(F)cc2s1)c1ccco1 | 82.7%
10 | Cc1ccc(Cl)cc1NC(=O)COC(=O)c1ccccc1O | 6.8%
11 | Cc1ccc(/C=C/C(=O)C2C(=O)c3ccccc3C2=O)cc1 | 69.5%
12 | CC(=O)c1c(N2CCN(Cc3ccccc3)CC2)[nH]c(-c2ccccc2)nc1=S | 50.5%
13 | Cc1cccc(OCC(=O)NC(=S)N2CCCc3ccccc32)c1 | -0.9% (active)
14 | Cc1c(Cl)cccc1NC(=S)N=Nc1c(O)n(CN2CCOCC2)c2ccccc12 | 28.6%
15 | CCOc1cccc(C(=O)Nc2ccc3[nH]ncc3c2)c1 | 15.6%
16 | OC(CNCC(c1ccc(Cl)cc1Cl)c1c[nH]c2ccccc12)c1ccccc1 (stereo unspecified) | -12% (active)
17 | CCCN(CCC)C(=S)NC(=O)c1ccc(-c2ccccc2)cc1 | 106%
18 | CC(=O)Nc1ccc(S(=O)(=O)N2CCC(C(=O)O)CC2)cc1 | -3% (active)
19 | Cn1ncc2c(O/N=C(\N)c3ccc(C(F)(F)F)cc3)ncnc21 | 7.4%
20 | S=c1[nH]c2ccc(Cl)cc2s1 | 115%
21 | Cc1ccc2[nH]c(=O)c(C(c3nnnn3C3CCCC3)N3CCCc4ccccc43)cc2c1 (stereo unspecified) | 27.9%

Row | SMILES | activity change vs negative control
22 | Cc1ccc(C(=O)Nc2sc3c(c2C(=O)O)CCCCC3)o1 | -2.5% (active)
23 | Cc1ccc(NC(=O)CN2C(=O)S/C(=C\c3ccc(-c4cccc(C(=O)O)c4C)o3)C2=O)cc1 | -4% (active)
24 | Cc1sc2nc(CN3CCOCC3)[nH]c(=S)c2c1C | 108%
25 | O=C(CCN1C(=O)/C(=C/c2cccs2)SC1=S)Nc1cccc(C(=O)O)c1 | 5.2%
26 | CCn1ncc(Cl)c1C(=O)NC(=S)Nc1ccccc1Br | 51.3%
27 | COc1ccc(COC(=O)C2CCN(S(=O)(=O)c3cccs3)CC2)cc1 | 9.3%
28 | CC(C)(C)c1cc(-c2n[nH]c(=S)n2-c2ccccc2F)n[nH]1 | 39.3%
29 | COc1cc(OC)cc(C(=O)NC(=S)N(Cc2ccccc2)C(C)C)c1 | 45.9%
30 | Cc1ccc(C(=C2C3C=CC2C2C(=O)NC(=O)C32)c2ccc(C)cc2)cc1 (stereo unspecified) | -2.6% (active)
31 | COc1ccccc1-n1cnc2cc(NS(=O)(=O)c3ccc(Br)cc3)ccc21 | -2.5% (active)
32 | O=C(NC(=S)NCCC1=CCCCC1)c1ccco1 | 66.4%
33 | O=C(COc1ccccc1)NC(=S)N1CCc2ccccc21 | 25.7%
34 | Fc1cccc2sc(Nc3nnc(-c4ccccc4)o3)nc12 | 109%
35 | CCN(CC)c1ccc(NC(=S)NC(=O)c2cccs2)cc1 | 18.4%
36 | CC1Cc2ccccc2N1C(=S)NC(=O)c1ccc(Cl)cc1Cl (stereo unspecified) | 83.8%
37 | COc1cccc(NC(=O)c2nn(-c3ccc(OC)cc3OC)c(=O)c3ccccc23)c1 | 15.7%
38 | Cc1cccc(C(=O)NC(=S)NNC(=O)c2ccc(Cl)cc2)c1 | -7.1% (active)
39 | CCOC(=O)c1sc(NC(=S)NC(=O)c2cccc(OC)c2)nc1C | 28.4%
40 | CC1CCCCC1n1c(=S)[nH]c2ccccc2c1=O (stereo unspecified) | 28%
41 | N#Cc1cc(-c2ccccc2)nnc1Oc1ccccc1 | -0.2% (active)
42 | Cc1nc(SCC(=O)NCC2CCCO2)c2c3c(sc2n1)CCCC3 (stereo unspecified) | 32.5%

Row | SMILES | activity change vs negative control
43 | CCc1ccc(C(C)NC(=O)C2CCCC2)cc1 (stereo unspecified) | 42.6%
44 | COc1ccc(OCC(=O)NNC(=O)C(=O)Nc2ccc(C)cc2)cc1 | 7.7%
45 | COc1ccc(-c2csc(NC(=S)NC(=O)c3ccco3)n2)cc1 | 21.1%
46 | CN1N=C(C(=O)N2CCc3c([nH]c4ccccc34)C2c2c(F)cccc2Cl)CCC1=O (stereo unspecified) | 0.6%
47 | O=C(CCSc1ccc(Br)cc1)c1ccc(O)cc1 | 8.7%
48 | Cc1cccc(C(=O)NNC(=S)NC(=O)c2ccccc2)c1 | 26.9%
49 | Cc1oc(-c2cccs2)nc1CN1CCC(C(=O)N2CCCC2)CC1 | 12.1%
50 | C/C(=N\Nc1nc2ccccc2nc1C)c1ccccc1O | 35.1%
51 | CC(NC(=O)NC1CCCCC1)c1ccccc1 (stereo unspecified) | 57.6%
52 | Cc1ccc(-c2csc(=S)[nH]2)cc1 | 106%
53 | CCC1CCc2c(sc(NC(=O)C3CC=CCC3C(=O)O)c2C#N)C1 (stereo unspecified) | 32.7%
54 | CCOC(=O)c1nnn(CC(=O)Nc2ccccc2OC)c1C(=O)OCC | 7.9%
55 | O=c1cc(-c2ccccc2)cc(-c2ccccc2)n1O | 72.2%
56 | C=CCSC1=C(C#N)C(c2ccccc2)CC(=O)N1 (stereo unspecified) | -8.8% (active)
57 | Cn1nnnc1SCC(=O)NC1CCCc2ccccc21 (stereo unspecified) | -7.8% (active)
58 | C[n+]1ccccc1/C=C/c1ccc(C#N)cc1 | 17.3%
59 | COc1cccc(C(=O)Nc2cccc(-c3ccc(N4CCOCC4)nn3)c2)c1 | 5.2%
60 | CCCN(C(=O)c1ccco1)c1nnc(-c2ccncc2)s1 | 7.1%
61 | CCOC(=O)c1n[nH]n2c1nc(=S)c1ccccc12 | 77.4%

From PubChem BioAssay AID1946 (Johns Hopkins Ion Channel Center, 2009)
